Data from PubChem BioAssay.
Activity calls are given as the source filed them.

Key:
Albumin (Bos taurus) = Albumin (Bos taurus) (UniProt P02769); assay: compounds binding labelled BSA control protein – biochemical, small-molecule microarray, Alexa647 label, 635/667 nm fluorescence, artefact control for SMM control protein annotation, profiling panel (AID 1118); conditions: BSA-A647 binding, fluorescence 635 nm, higher = more signal;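 note: score merges 667 nm emission intensity and signal-to-noise per printed compound spot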
[1] = probe aXIP binding to arrayed compounds – biochemical, NeuroSMM set, 635/667 nm fluorescence, primary screen (AID 1119); conditions: small-molecule microarray, higher = more signal, called active from +8 up or from −8 down;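 note: probe is the protein aXip251-270 applied at 1 µg/mL to compound-printed slides; binding of probe to printed compounds measured as 667 nm fluorescence plus signal to noise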
[2] = probe aNOTCH3 binding on compound microarray – biochemical, small-molecule microarray, 635/667 nm fluorescence, primary screen (AID 1120); conditions: higher = more signal;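 note: probe is a biotin-tagged antibody raised against NOTCH3 rather than NOTCH3 protein; score merges spot fluorescence near 667 nm with spot signal to noise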
[3] = probe aNOTCH2 binding on compound microarray – biochemical, small-molecule microarray, 635/667 nm fluorescence, primary screen (AID 1121); conditions: higher = more signal;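 note: score merges feature fluorescence read at 667 nm with its signal to noise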
[4] = target: Carbonic anhydrase 2 (Homo sapiens) (UniProt P00918); assay: compounds binding carbonic anhydrase 2 – biochemical, small-molecule microarray, Alexa647-labelled CAII, profiling panel (AID 1122); conditions: CAII-A647 binding fluorescence, higher = more signal
[5] = COS7 lysate on small-molecule microarray, probe aHis, 635 nm (AID 1123); conditions: COS7 cell lysate, fluorescence, higher = more signal;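 note: z-score combines 667nm fluorescence intensity with signal-to-noise per printed compound spot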
[6] = probe aLAP1 signal on lysate-treated microarray – cell lysate, small-molecule microarray, COS7 lysate, primary screen (AID 1124); conditions: probe aLAP1, fluorescence, higher = more signal;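 note: lysate comes from COS7 cells expressing LAP1 and is applied at 0.3 µg/mL; score merges spot fluorescence near 667 nm with signal-to-noise over triplicate slides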
Sam68 (KHDRBS1) = assay: compounds binding KHDRBS1 protein – biochemical, small-molecule microarray, 635 nm fluorescence, primary screen (AID 1125); conditions: higher = more signal;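 note: score merges 667 nm channel intensity with signal to noise over triplicate slides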
[7] = tested on: Chordin-like protein 2 (CHRDL2); assay: compounds binding chordin-like 2 – biochemical, small-molecule microarray, 635 nm fluorescence, primary screen (AID 1126); conditions: fluorescence 635 nm, higher = more signal;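 note: printed compound slides probed with Chrdl2 protein at 4 µg/mL for 1 h at 4 C; score merges 667 nm emission intensity with signal to noise over three replicate slides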
[8] = target: Concanavalin-A (Canavalia ensiformis) (UniProt P02866); assay: compounds binding concanavalin A lectin – biochemical, small-molecule microarray, Alexa647 label, 635 nm, artefact control for SMM control protein annotation, primary screen (AID 1127); conditions: ConA-A647 binding fluorescence, higher = more signal;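 note: z combines 667 nm emission intensity with signal-to-noise across three replicate slides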
[9] = compounds binding Alexa647 anti-His antibody – biochemical, small-molecule microarray, 635 nm fluorescence, artefact control for SMM control protein annotation, primary screen (AID 1128); conditions: higher = more signal;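 note: score merges feature fluorescence with signal-to-noise for each printed compound spot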
[10] = tested on: Human papillomavirus type 1a E7 protein (residues 1-88); assay: HPV1a E7 small-molecule binders, primary screen, biochemical, small-molecule microarray, residues 1-88, 635 nm (AID 1129); conditions: small-molecule microarray binding, fluorescence 635 nm; higher = more signal
[11] = target: Focal adhesion kinase 1 (Homo sapiens) (UniProt Q05397); assay: PTK2 protein binding on printed compound slides – biochemical, small-molecule microarray, 635/667 nm fluorescence, BSA, DTT, primary screen (AID 1130); conditions: 635 nm fluorescence, higher = more signal;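 note: composite of spot emission at 667 nm and signal to noise over triplicate slides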
[12] = tested on: Fibrinogen (Alexa647-labelled); assay: Alexa647-fibrinogen binding to printed small molecules – biochemical, small-molecule microarray, 635/667 nm fluorescence, artefact control for SMM control-protein annotation, profiling panel (AID 1131); conditions: fibrinogen-A647 binding fluorescence, higher = more signal;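 note: z-score merges 667 nm fluorescence with per-spot signal-to-noise over triplicate slides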
[13] = target: Follistatin (Homo sapiens) (UniProt P19883); assay: FST protein binding to printed compounds – biochemical, small-molecule microarray, 635/667 nm fluorescence, primary screen (AID 1132); conditions: 635 nm fluorescence, higher = more signal
[14] = target: Fibroblast growth factor 2 (Homo sapiens) (UniProt P09038); assay: basic fibroblast growth factor binding to printed compounds – biochemical, small-molecule microarray, 635/667 nm fluorescence, primary screen (AID 1133); conditions: FGF2, fluorescence 635/667, higher = more signal
[15] = JC-1 mitochondrial potential readout, lung cancer cells – cell-based, A549, JC-1 fluorescence, basal, 24 h, 100 nL, profiling panel (AID 1138); conditions: higher = more signal;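 note: A549 lung adenocarcinoma cells under basal conditions with no added stimulus; test concentration not given here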
Lefty1 = Lefty1 protein binding to printed compounds – biochemical, small-molecule microarray, 635/667 nm fluorescence, primary screen (AID 1139); conditions: fluorescence 635/667, higher = more signal
[16] = tested on: wheat germ agglutinin (Triticum aestivum), Alexa647-labelled; assay: Alexa647-WGA lectin binding to printed small molecules – biochemical, small-molecule microarray, 635/667 nm fluorescence, artefact control for SMM control-protein annotation, profiling panel (AID 1140); conditions: WGA-A647 binding, 635 nm fluorescence, higher = more signal;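 note: score merges 667 nm feature emission with signal to noise over triplicate slides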
[17] = target: Luciferin 4-monooxygenase (Photinus pyralis) (UniProt P08659); assay: inhibition of purified Photinus pyralis luciferase – biochemical, luminescence, purified enzyme, 2006 set, primary screen (AID 1141); conditions: purified firefly luciferase, SteadyGlo luminescence, 30 min; higher = more signal, called active from +8 up or from −8 down;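 note: cell-free assay with purified firefly luciferase at 100 ng per well in PBS; test concentration not given here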
Luciferin 4-monooxygenase (Photinus pyralis), sequence (P08659 whole entry, looked up): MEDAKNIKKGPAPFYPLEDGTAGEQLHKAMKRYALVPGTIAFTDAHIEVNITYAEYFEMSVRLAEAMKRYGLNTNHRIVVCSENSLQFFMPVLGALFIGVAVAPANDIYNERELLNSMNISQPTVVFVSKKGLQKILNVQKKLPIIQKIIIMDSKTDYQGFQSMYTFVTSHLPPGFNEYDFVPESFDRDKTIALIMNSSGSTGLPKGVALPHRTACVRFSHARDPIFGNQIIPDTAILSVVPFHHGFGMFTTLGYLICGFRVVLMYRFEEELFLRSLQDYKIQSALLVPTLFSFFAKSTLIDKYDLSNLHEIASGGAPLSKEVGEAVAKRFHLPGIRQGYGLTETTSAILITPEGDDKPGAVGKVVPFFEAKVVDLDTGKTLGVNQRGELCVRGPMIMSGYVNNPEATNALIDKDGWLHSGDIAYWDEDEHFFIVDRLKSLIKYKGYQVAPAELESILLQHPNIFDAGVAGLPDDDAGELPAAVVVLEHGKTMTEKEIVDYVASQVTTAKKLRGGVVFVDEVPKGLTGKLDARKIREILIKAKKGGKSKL

Follistatin (Homo sapiens), sequence (P19883 whole entry, looked up): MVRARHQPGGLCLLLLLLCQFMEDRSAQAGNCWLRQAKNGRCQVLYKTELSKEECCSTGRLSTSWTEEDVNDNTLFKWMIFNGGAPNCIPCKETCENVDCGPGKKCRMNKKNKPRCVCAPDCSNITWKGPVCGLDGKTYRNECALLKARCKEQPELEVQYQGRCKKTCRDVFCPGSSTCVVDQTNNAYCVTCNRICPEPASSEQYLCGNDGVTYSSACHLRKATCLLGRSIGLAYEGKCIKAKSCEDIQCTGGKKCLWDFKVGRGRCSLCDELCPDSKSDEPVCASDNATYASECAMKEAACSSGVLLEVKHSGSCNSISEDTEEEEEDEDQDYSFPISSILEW
Fibroblast growth factor 2 (Homo sapiens), sequence (P09038 whole entry, looked up): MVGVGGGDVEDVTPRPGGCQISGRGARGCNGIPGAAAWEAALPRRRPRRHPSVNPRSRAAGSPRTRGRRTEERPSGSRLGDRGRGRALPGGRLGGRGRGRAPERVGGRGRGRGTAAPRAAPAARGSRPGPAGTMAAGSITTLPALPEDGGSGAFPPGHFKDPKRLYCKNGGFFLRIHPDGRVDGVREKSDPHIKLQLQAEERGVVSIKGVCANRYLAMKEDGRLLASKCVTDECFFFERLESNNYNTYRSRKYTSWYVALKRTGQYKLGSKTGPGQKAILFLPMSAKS
Focal adhesion kinase 1 (Homo sapiens), sequence (Q05397 whole entry, looked up): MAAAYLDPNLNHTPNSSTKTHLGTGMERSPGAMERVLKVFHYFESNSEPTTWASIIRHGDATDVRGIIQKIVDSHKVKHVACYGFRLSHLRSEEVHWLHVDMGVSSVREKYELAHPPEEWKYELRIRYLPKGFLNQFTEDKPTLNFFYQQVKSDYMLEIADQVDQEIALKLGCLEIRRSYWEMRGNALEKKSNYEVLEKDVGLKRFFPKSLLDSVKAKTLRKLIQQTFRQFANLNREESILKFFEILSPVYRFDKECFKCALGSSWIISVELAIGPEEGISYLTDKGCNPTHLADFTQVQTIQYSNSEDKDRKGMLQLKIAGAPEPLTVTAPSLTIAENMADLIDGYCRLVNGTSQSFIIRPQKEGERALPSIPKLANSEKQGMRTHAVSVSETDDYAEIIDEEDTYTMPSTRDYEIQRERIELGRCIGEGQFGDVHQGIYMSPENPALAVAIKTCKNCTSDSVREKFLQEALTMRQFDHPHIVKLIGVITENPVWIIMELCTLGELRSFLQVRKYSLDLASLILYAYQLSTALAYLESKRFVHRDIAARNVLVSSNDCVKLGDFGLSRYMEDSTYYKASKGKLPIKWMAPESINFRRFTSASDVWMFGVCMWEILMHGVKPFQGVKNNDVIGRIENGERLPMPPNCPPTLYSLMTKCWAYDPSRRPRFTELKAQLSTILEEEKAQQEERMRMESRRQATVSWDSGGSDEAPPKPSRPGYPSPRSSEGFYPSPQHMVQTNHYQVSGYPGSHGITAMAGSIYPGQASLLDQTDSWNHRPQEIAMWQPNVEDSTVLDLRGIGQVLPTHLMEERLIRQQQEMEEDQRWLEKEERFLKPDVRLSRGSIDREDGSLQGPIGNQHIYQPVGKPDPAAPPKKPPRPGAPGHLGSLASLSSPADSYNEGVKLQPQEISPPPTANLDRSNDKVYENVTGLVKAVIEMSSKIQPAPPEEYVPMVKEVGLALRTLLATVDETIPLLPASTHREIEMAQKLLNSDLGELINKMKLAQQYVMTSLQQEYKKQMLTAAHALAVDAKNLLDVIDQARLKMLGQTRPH
Albumin (Bos taurus), sequence (P02769 whole entry, looked up): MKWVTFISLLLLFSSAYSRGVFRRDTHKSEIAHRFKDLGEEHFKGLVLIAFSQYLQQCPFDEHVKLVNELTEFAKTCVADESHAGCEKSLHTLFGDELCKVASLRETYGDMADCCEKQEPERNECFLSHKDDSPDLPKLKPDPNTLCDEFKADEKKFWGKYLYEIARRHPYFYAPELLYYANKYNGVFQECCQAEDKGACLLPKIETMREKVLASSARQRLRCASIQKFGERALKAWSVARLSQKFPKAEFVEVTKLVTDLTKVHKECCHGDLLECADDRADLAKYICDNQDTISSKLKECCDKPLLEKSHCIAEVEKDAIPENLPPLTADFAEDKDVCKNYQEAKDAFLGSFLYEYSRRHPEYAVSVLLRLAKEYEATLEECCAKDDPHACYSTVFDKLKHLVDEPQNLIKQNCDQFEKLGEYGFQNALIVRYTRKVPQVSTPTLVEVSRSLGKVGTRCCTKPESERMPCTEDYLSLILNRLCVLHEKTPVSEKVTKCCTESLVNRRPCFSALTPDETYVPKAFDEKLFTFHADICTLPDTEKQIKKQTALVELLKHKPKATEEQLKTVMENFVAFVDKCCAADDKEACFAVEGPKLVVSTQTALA
Concanavalin-A (Canavalia ensiformis), sequence (P02866 whole entry, looked up): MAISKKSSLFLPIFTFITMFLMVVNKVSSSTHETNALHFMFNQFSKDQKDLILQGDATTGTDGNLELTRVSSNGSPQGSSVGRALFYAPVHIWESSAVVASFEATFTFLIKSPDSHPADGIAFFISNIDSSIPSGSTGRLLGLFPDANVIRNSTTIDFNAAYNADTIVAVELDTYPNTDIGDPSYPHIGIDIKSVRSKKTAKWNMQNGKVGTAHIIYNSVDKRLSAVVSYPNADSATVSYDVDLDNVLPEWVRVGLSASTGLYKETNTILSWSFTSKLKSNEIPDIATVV

SMILES: CN(C)C(=O)[C@]1(CCS(=O)(=O)c2ccccc2)N=C(c2ccc(OCCCO)cc2)O[C@@H]1c1ccccc1CN=[N+]=[N-]
- composite z-score (Albumin (Bos taurus)): 0.955
- composite Z-score [1]: 0.581 (inactive)
- composite z-score [2]: 0.0743
- composite z-score [3]: 0.139
- composite z-score [4]: 0.73
- composite z-score [5]: 2.78
- composite z-score [6]: 0.766
- composite z-score (Sam68 (KHDRBS1)): 1.3
- composite z-score [7]: -0.109
- composite z-score [8]: 1.17
- composite z-score [9]: 2.64
- composite z-score [10]: 1.26
- composite z-score [11]: 1.08
- composite z-score [12]: 0.994
- composite z-score [13]: 0.983
- composite z-score [14]: 1.45
- z-score [15]: -0.381
- composite z-score (Lefty1): -0.421
- composite z-score [16]: 0.774
- z-score [17]: -0.345 (inactive)

SMILES: COCCOC(=O)N1C(=O)[C@@]2(c3cc(C#CCNC(N)=O)ccc31)[C@H](C(N)=O)[C@H]1C(=O)O[C@H](c3ccccc3)[C@H](c3ccccc3)N1[C@@H]2c1ccc(O)cc1
- composite z-score (Albumin (Bos taurus)): -0.153
- composite Z-score [1]: 0.003 (inactive)
- composite z-score [2]: 0.153
- composite z-score [3]: 0.234
- composite z-score [4]: 0.606
- composite z-score [5]: 0.609
- composite z-score [6]: -0.545
- composite z-score (Sam68 (KHDRBS1)): -0.148
- composite z-score [7]: 0.267
- composite z-score [8]: -0.267
- composite z-score [9]: 1.78
- composite z-score [10]: -0.767
- composite z-score [11]: -0.284
- composite z-score [12]: -0.424
- composite z-score [13]: 0.994
- composite z-score [14]: 0.287
- z-score [15]: 0.222
- composite z-score (Lefty1): 0.115
- composite z-score [16]: -0.113
- z-score [17]: -2.19 (inactive)

SMILES: [N-]=[N+]=Nc1ccccc1C[C@@]1(C(=O)NCC(O)CO)N=C(c2ccc(OCCCO)cc2)O[C@@H]1c1ccccc1N=[N+]=[N-] (stereo not given in full)
- composite z-score (Albumin (Bos taurus)): 0.874
- composite Z-score [1]: -0.213 (inactive)
- composite z-score [2]: 0.204
- composite z-score [3]: 0.0124
- composite z-score [4]: 0.78
- composite z-score [5]: 2.25
- composite z-score [6]: 1.26
- composite z-score (Sam68 (KHDRBS1)): 1.12
- composite z-score [7]: -0.802
- composite z-score [8]: 0.902
- composite z-score [9]: 1.85
- composite z-score [10]: 1.18
- composite z-score [11]: 1.03
- composite z-score [12]: 0.79
- composite z-score [13]: 0.14
- composite z-score [14]: -0.491
- z-score [15]: -2.28
- composite z-score (Lefty1): -0.19
- composite z-score [16]: 1.13
- z-score [17]: -4.27 (inactive)

SMILES: C[C@@]1([C@@H](NS(=O)(=O)c2cccc3cccnc23)c2ccc(-c3ccccc3)cc2)C[C@H]1C1CCCCC1
- composite z-score (Albumin (Bos taurus)): 0.533
- composite Z-score [1]: -0.343 (inactive)
- composite z-score [2]: 0.314
- composite z-score [3]: 0.131
- composite z-score [4]: 0.549
- composite z-score [5]: 2.06
- composite z-score [6]: 0.165
- composite z-score (Sam68 (KHDRBS1)): 0.292
- composite z-score [7]: -0.214
- composite z-score [8]: 0.391
- composite z-score [9]: 0.431
- composite z-score [10]: 1.18
- composite z-score [11]: 1.14
- composite z-score [12]: -0.744
- composite z-score [13]: 0.247
- composite z-score [14]: -0.506
- z-score [15]: 0.00915
- composite z-score (Lefty1): -0.959
- composite z-score [16]: 0.655
- z-score [17]: 1.29 (inactive)

SMILES: COC(=O)C(CC#Cc1ccc2c(c1)[C@]1(C(=O)N2)[C@H](C(=O)N2CCCCCCC2)[C@H]2C(=O)O[C@H](c3ccccc3)[C@H](c3ccccc3)N2[C@@H]1c1ccc(OCCO)cc1)C(=O)OC
- composite z-score (Albumin (Bos taurus)): 0.844
- composite Z-score [1]: 10.3 (active)
- composite z-score [2]: 2.18
- composite z-score [3]: 1.19
- composite z-score [4]: 1.12
- composite z-score [5]: 5.47
- composite z-score [6]: 0.497
- composite z-score (Sam68 (KHDRBS1)): 1.33
- composite z-score [7]: 1.57
- composite z-score [8]: 1.18
- composite z-score [9]: 3.39
- composite z-score [10]: 1.32
- composite z-score [11]: 4.91
- composite z-score [12]: 0.943
- composite z-score [13]: 1.49
- composite z-score [14]: 1.6
- z-score [15]: -0.949
- composite z-score (Lefty1): 1.79
- composite z-score [16]: 1.77
- z-score [17]: 0.035 (inactive)
